Luciferase inh: Photinus pyralis luciferase inhibition; P08659; purified P. pyralis luciferase, luminescence, biochemical; Potency, µM (highest dose often 115 µM), most hits filed as inhibitors; actives 2.5% (n = 76,000); further: nearly all actives have a fitted effect of over 65% in size
Target sequence (P08659 whole entry, looked up): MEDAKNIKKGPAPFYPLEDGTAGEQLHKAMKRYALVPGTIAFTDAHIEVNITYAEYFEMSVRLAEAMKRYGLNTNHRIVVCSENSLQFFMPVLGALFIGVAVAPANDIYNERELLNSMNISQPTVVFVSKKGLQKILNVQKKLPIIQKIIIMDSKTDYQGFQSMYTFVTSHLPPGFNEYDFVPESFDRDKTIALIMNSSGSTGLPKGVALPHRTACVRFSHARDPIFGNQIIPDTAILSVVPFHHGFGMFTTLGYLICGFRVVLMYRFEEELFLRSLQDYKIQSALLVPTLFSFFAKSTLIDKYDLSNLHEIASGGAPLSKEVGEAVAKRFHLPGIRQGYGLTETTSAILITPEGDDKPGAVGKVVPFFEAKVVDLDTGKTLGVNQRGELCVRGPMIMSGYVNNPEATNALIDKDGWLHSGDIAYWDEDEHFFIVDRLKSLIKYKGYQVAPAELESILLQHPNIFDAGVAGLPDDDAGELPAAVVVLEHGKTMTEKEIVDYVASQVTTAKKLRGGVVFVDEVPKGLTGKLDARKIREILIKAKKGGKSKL
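Luminescence read by CCD imaging after purified firefly luciferase (10nM final) was added to substrate buffer holding 10uM D-luciferin and 10uM ATP, pH 7.5, pre-dosed with compound.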
HEK293 tox: cytotoxic compounds in HEK 293 cells | actives 6.6% (n = 94,000) | HEK 293 viability, ATP luminescence (CellTiter-Glo), 48-72 h | Potency, µM (series often up to 115 µM), without a hit: at the top dose activity change, negative = cytotoxicity, usual class: inhibitors; further: nearly all actives have a fitted effect of over 60% in size
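Cells seeded first (HEK 293, 250 cells/well), then compound added by pintool. Incubation ran 48 or 72 hr at 37 degree Celsius. CellTiter-Glo was added and luminescence imaged after 10 min at room temperature.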
NIH3T3 tox: kills NIH 3T3 cells; NIH 3T3 viability, CellTiter-Glo ATP luminescence, 48-72 h; Potency, µM (titrated, usually from 96.7 µM), for inactives: at the top dose activity change, negative = cytotoxicity, actives largely listed as inhibitors; actives 4.3% (n = 94,000); AID 1345082; further: nearly all actives have a fitted effect of over 55% in size
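Viability of NIH 3T3 cells after 48 or 72 hr compound treatment at 37 °C was assessed by CellTiter-Glo, with luminescence imaged following a 10 min room-temperature step.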
hNpr1 antagonist: human Npr1 receptor antagonism. P16066. HEK293 hNpr1 GloSensor cGMP, ANP-stimulated luminescence. Potency, µM (top dose mostly 46.3 µM), for inactives: top-dose activity change, negative = inhibition, actives largely listed as inhibitors. actives 1.6% (n = 76,000). AID 1347048; calls by dose curve; further: nearly all actives have a fitted effect of over 60% in size
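Compound pre-incubated 30 min at room temperature on GloSensor-loaded HEK293 cells stably carrying hNpr1 and the pGS-40F cGMP biosensor. Stimulation uses hNppA at 0.1 nM final; luminescence is taken at baseline and 20 min post-agonist.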
An asterisk follows results filed as active; i = inactive; ? = inconclusive; · = no result shown; ! = a repeat was not active; [ ] = another dose, or the depositor's remark. Sampled rows, rich in hits. Any-hit rate of the full collection: about 11%. Unless noted, the call rests on the fitted dose curve; in most records, active means well fitted curve in the direction sought with a large enough effect; inconclusive means small, poorly fitted or top-dose-only effect, or another doubt; inactive means no such curve, though single readings can be large; an effect the other way counts as inactive or inconclusive. On the % scale 0 is the no-effect control and ±100 the full control effect; potency means the concentration at half of the fitted maximal effect.

SMILES | Luciferase inh | HEK293 tox | NIH3T3 tox | hNpr1 antagonist
OC[C@@H]1CN(CC2CC2)C[C@H]1c1nc(-c2cccnc2)no1 | ? | -28% | -12% | 1%
O=C1c2c(nc(COc3cccc(Cl)c3)n2Cc2ccccc2)NCCN1CC1CC1 | i | 100µM* | ? | -15%[70.6 µM]
Cc1ccccc1C(=O)N1CCCCC12Cc1ccccc1NC2=O (centres undefined) | i | 112µM*! | ? | 15%[70.6 µM]
O=C(CCC1CCCC1)NCC(=O)N1CCCCCCNC(=O)CC1c1ccccc1 (centres undefined) | i | 1% | 1% | 0%
O=C(NC1CCN(CCn2nc3n(c2=O)CCCC3)C1)c1ccccn1 (centres undefined) | · | 3% | -12% | ·
COc1ccccc1-c1cccc(C(=O)N2CCC[C@H]2C(=O)NC2CC2)c1 | · | 3% | -1% | ·
CN1CCCCCC(O)c2cc(C(=O)Nc3cccc(OC(F)(F)F)c3)ccc21 (centres undefined) | i | 25µM* | 28µM* | ?
O=C1NCc2ccccc2CC12CCN(Cc1ccc(F)cc1O)CC2 | · | ? | -18% | ·
COc1ccc(C(=O)N2CCC3(CC2)N=C(c2ccccc2)NO3)cc1F | i | -7% | -14% | -8%
CC(C)(C)c1ccc(-c2cc(C[C@H]3CNCC[C@H]3CC(=O)Nc3nccs3)no2)cc1 | i | ? | 8.9µM* | 2%
CC1=C[C@@H](CN2CCC(C(N)=O)CC2)[C@H](C(C)C)C[C@H]1Cc1nnc(-c2ccccc2F)o1 | i | ? | ? | 1%
COc1cccc(CC(=O)N2CCN(C(=O)c3nnn4c3COC(c3ccccc3)C4)CC2)c1 (centres undefined) | i | -8% | -2% | -14%
O=C(NCc1cccs1)C1CCCCN1Cc1ccc(-c2cccs2)cc1 (centres undefined) | · | 32µM* | 28µM* | ·
O=C(Cn1nc2n(c1=O)CCCC2)Nc1ccc2c(c1)OCCO2 | 20µM* | 13% | i | -18%
Cc1nn(-c2ccc(F)cc2)c(Oc2ccc(F)cc2F)c1CCC(=O)N(C)C(C)C | i | 40µM* | ? | -18%
O=C(NC1CCCN(c2cc(-c3ccc(F)cc3)[nH]n2)C1)c1cc2ccccc2[nH]1 (centres undefined) | 20µM* | 40µM* | ? | -27%
Cc1ccc2oc([C@H]3CCN(Cc4ccccn4)C3)nc2c1 | ? | ? | ? | -17%[70.6 µM]
COc1ccc([S+](=O)([O-])N2CCC3(CC2)OCCN(CCc2ccccc2)C3=O)cc1 | i | ? | ? | -25%
CCn1cc(-c2cc3c(cn2)CN(Cc2cccnc2)CCN3)cn1 | 63µM* | ? | 2%[138 µM] | 2%[70.6 µM]
Cc1noc2c(-c3cccnc3)cc(-c3cccc(C(F)(F)F)c3)nc12 | i | ? | ? | -17%[70.6 µM]
Cc1nnc2ccc(N3CCCN(C(=O)Nc4ccc(Cl)cc4)CC3)nn12 | · | -8% | -24% | ·
CC(=O)Nc1ccc(C(=O)N2CCC3(CC2)N=C(c2ccccc2)NO3)cc1 | 35µM* | -1% | 0% | 0%
COc1ccc(-c2cc(CC3(NCc4ccccc4)COC3)no2)cc1 | i | 100µM* | ? | 5%[70.6 µM]
COc1ccc(-c2cc3c(=O)n(CCNC(=O)c4ccsc4)ccn3n2)cc1 | 4.5µM* | ? | -20% | -24%
Cn1ccnc1CN1CCOc2cc([S+](=O)([O-])Nc3ccccc3)ccc2C1 | i | 112µM* | -23%[138 µM] | -20%[70.6 µM]
SMILES | Luciferase inh | HEK293 tox | NIH3T3 tox | hNpr1 antagonist
CCCc1nc(C)cc(N2CCC(NCCc3ccc(Cl)cc3)CC2)n1 | i | 14µM* | ? | 4%
C=CCN1CC(COc2ccccc2)Oc2nc(C)ccc2C1=O (centres undefined) | · | -15%[57.5 µM] | ? | ·
CC(C)(C)OC(=O)N1CC(Nc2ccc(O)cc2)C1 | · | 45µM* | 28µM*! | ·
CN(C)CC1(O)CCCN(Cc2ccc(-c3ccc(Cl)cc3)o2)C1 (centres undefined) | i | ? | ? | -3%
COc1ccc(C(=O)NC[C@H]2Cn3c(-c4ccc(F)cc4)cnc3CO2)cc1 | i | ? | ? | ?
Cc1ccccc1-c1cc(O)c2c(c1)CN(Cc1nccn1C)CCO2 | i | ? | -29% | -8%
O=C(c1c(F)cccc1Cl)N1CCC(n2cnnc2C2CC2)CC1 | · | i | i | ·
Cn1ncc2c(C(=O)NCc3cccc(C(F)(F)F)c3)cc(-c3cccc(C(F)(F)F)c3)nc21 | · | -16% | -4% | ·
COc1ccc(-c2cc(C(=O)Nc3cccc(C(F)(F)F)c3)c3cnn(C)c3n2)cc1 | · | 35µM* | ? | ·

Source: PubChem
